Reference: PubChem BioAssay (NCI)
About 79,000 compounds went through this panel and 15% of them were active in at least one assay; those are over-represented in the sample as a whole. Activity calls are given as the source filed them. No stated cut-off is given here; in the data, active means growth inhibition above about 70%; inactive means the rest.

assay: NCI Yeast Anticancer Drug Screen. Data for the rad50 strain (AID 155);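 further: 0% = growth of vehicle-only cultures of the same strain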; details: S. cerevisiae rad50 strain growth inhibition; at 50.0 µM; stronger effect = higher value
In short: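 Compounds were tested on a yeast strain with an engineered DNA damage repair alteration; the reported value is growth inhibition normalised to vehicle treatment.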

Row | SMILES | growth inhibition
1 | Cc1ccc2nc(N)nnc2c1 | -5.9% (inactive)
2 | CC(CC(CCC(=O)O)(c1ccccc1)c1ccccc1)N(C)C (configuration not stated) | 19.6% (inactive)
3 | CCOC(=O)c1ccc(Nc2sc(C(=O)c3ccc(Br)cc3)c(N)c2C#N)cc1 | -9.4% (inactive)
4 | CCCCNc1ccc(-c2ccc(NCCCC)cc2)cc1 | 31.9% (inactive)
5 | O=C(CCl)Nc1ccccc1SCc1cc(Cl)cc2c1OCOC2 | -5.7% (inactive)
6 | NC(CSSCC(N)C(=O)O)C(=O)O (configuration not stated) | -11.6% (inactive)
7 | C=CCNC(=S)N/C=C(/C(=O)c1ccccc1)c1ccccc1 | -53.6% (inactive)
8 | COC1C(=O)CCC2(CO2)C1(O)C1(C)OC1CCC(C)C (configuration not stated) | -27.1% (inactive)
9 | O=C(O)C1CSC(c2ccccc2)N1 (configuration not stated) | 1.95% (inactive)
10 | CN(C)CCOC(=O)Nc1ccc(Cc2ccc(NC(=O)OCCN(C)C)cc2)cc1 | -2.1% (inactive)
11 | CCCCN(C(=O)CC)c1ccccc1 | 23.7% (inactive)
12 | C=CCN1CCCC1=O | 7.85% (inactive)
13 | CC(=O)NC(CCc1ccc(Cl)c(Cl)c1)c1cccc(O)c(=O)c1 (configuration not stated) | 88.9% (active)
14 | CC(=O)N(C(C)=O)c1ccc(C)cc1 | -13.7% (inactive)
15 | CCNCC(C)(C)O | 7.7% (inactive)
16 | Cc1onc(-c2ccccc2Cl)c1C(=O)Cl | -41.3% (inactive)
17 | O=C(OCc1ccccc1)n1nnc2ccccc21 | 27.8% (inactive)
18 | CC(CCC#N)(CCC#N)C(=O)c1ccccc1 | 28.6% (inactive)
19 | COc1ccc(NNS(=O)(=O)O)cc1 | 1.45% (inactive)

Row | SMILES | growth inhibition
20 | COc1cccc(C(=O)O)c1OC | 11.2% (inactive)
21 | CCOC(=O)C(COS(C)(=O)=O)(COS(C)(=O)=O)C(=O)OCC | -24.4% (inactive)
22 | CC1CC2C3CCC4=CC(=O)CCC4(C)C3CCC2(C)C1(O)C(=O)CO (configuration not stated) | 2% (inactive)
23 | COC(=O)C1=C(C)C(=O)CC1 | 16.7% (inactive)
24 | O=C(Nc1ccc([N+](=O)[O-])cc1)C(=O)Nc1ccc([N+](=O)[O-])cc1 | -8.7% (inactive)
25 | C=CC(=O)OC1CCC(C(C)(C)CC)CC1 (configuration not stated) | 39.9% (inactive)
26 | CCOC(=O)C(=O)CC(=O)c1ccccc1 | 8.65% (inactive)
27 | O=c1nc(Nc2cccc(Cl)c2)oc2cc(Cl)oc(=O)c12 | 32.5% (inactive)
28 | N#CC1(O)CCCCC1 | 42.6% (inactive)
29 | CCOC(=O)c1ccc(NC(=O)Nc2nccs2)cc1 | -2.95% (inactive)
30 | O=C(O)c1ccc(OCc2ccccc2)cc1 | 12.6% (inactive)
31 | CC(=O)C1C(=O)C(=O)N(c2cccc([N+](=O)[O-])c2)C1=O (configuration not stated) | -40% (inactive)
32 | Cc1cc(C(=O)NN)c(C#N)c(=O)[nH]1 | 2.2% (inactive)
33 | CCC(C)c1c(N)n(S(=O)(=O)c2ccc(C)cc2)oc1=O (configuration not stated) | -25.2% (inactive)
34 | O=c1cc(C(F)(F)F)[nH]c(=S)[nH]1 | -21.9% (inactive)
35 | OCCc1ccc(Cl)cc1 | 10.8% (inactive)
36 | CCCOCc1cn[nH]n1 | -9.7% (inactive)
37 | Cc1cc(NC(=O)c2ccccc2)c(Cl)cc1N | -26.4% (inactive)
